The record followed here is ChEMBL document CHEMBL3988442, “University of Dundee, Small-Polar-MMV Screening Library” (2021).

What all share (parameters): scale not given: direction of the effect not stated beside the values
Test [1] concerns the target Protein translocase subunit SecA (Escherichia coli (strain K12)) (UniProt P10408). Put plainly: Assay to Identify E. coli SecA ATPase Inhibitors. Particulars: 30 µM. It counts as functional.
Test [2] has as its target T1, Ubiquitin-activating enzyme e1, putative (Leishmania donovani (strain BPK282A1)) (UniProt E9BSI1).
T1 sequence (whole entry): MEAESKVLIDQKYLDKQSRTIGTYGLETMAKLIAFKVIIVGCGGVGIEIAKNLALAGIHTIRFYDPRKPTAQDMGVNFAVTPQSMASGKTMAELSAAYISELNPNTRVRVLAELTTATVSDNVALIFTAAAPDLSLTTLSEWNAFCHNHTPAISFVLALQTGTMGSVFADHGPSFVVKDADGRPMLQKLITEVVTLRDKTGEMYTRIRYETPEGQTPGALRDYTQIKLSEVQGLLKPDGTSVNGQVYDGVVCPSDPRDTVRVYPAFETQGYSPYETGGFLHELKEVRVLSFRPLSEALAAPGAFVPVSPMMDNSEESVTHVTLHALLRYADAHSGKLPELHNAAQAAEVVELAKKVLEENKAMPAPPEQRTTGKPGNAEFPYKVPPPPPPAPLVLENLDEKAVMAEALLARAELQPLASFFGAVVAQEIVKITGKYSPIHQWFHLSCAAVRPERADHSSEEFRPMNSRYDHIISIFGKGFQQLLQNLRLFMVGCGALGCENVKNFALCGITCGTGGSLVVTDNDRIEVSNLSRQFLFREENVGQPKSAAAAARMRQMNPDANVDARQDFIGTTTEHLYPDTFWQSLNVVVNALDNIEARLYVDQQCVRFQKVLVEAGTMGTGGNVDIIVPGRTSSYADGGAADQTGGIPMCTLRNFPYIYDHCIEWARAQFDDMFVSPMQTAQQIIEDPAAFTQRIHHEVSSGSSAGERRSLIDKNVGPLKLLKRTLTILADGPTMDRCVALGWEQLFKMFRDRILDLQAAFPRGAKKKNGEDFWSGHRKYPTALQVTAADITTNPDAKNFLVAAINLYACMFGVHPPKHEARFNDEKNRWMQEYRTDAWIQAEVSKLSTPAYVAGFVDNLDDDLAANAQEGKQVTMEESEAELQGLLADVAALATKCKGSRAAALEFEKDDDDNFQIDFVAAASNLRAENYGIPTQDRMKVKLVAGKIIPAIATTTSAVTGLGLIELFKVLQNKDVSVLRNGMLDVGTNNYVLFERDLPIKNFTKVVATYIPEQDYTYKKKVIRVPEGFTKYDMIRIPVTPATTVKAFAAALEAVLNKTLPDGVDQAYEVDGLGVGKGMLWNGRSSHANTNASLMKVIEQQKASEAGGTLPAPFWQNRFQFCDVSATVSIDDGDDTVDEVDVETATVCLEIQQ
Kind of test: Leishmania donovani Ubiquitin Activating Enzyme (LdE1). Particulars: 30 µM. It counts as functional.

The target in test [3] is AMP-activated protein kinase, AMPK (Homo sapiens) (UniProt P54646+O43741+P54619+Q9UGJ0+Q9Y478+Q13131+Q9UGI9). Kind of test: AMP-dependent Kinase enzyme assay. An in vitro enzyme assay that detects ADP turnover that is directly proportional to AMPK activity. This uses naive AMPK that is activated during the assay with MK-8722. It counts as functional. Particulars: 30 µM.

Test [4] addresses Sialic acid-binding Ig-like lectin 9 (Homo sapiens) (UniProt Q9Y336). Put plainly: Hs-Siglec9 ALPHAscreen SOP 20170721. Particulars: 10 µM.
Test [5] relates to Trypanosoma cruzi. Put plainly: Trypanosoma cruzi phosphomannomutase and mannose-1-phosphate guanylyltransferase assay. It counts as functional. Particulars: 10 µM.
For test [6], the target named is T2, Arginase-2, mitochondrial (Homo sapiens) (UniProt P78540).
T2 sequence (whole entry): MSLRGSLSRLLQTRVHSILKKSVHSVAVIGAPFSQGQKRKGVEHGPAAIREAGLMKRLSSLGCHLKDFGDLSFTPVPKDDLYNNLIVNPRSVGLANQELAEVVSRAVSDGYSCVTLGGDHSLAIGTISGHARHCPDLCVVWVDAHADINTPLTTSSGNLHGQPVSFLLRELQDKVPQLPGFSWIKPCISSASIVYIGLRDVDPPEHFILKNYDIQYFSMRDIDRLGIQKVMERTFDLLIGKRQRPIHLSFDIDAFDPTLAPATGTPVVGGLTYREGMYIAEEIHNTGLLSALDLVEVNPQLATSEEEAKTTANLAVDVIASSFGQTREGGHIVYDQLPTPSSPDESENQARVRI
Kind of test: in vitro enzyme assay to detect the production of urea directly proportional to the activity of Arginase II. Note: in the data most compounds retested in dose-response had high values. It counts as functional. Particulars: 33.3 µM.

The target in test [7] is T3, Proteasome subunit beta (Trypanosoma cruzi) (UniProt O96673).
T3 sequence (whole entry): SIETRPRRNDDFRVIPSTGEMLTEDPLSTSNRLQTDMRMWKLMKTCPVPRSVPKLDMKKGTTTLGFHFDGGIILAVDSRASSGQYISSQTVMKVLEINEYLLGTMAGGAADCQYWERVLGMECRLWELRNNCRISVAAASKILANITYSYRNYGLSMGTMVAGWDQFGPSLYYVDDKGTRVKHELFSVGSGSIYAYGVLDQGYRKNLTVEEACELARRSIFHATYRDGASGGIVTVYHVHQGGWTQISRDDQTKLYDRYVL
Kind of test: Trypanosoma cruzi proteasome chymotrypsin-like activity (TcProtChymo) assay. Note: in the data most compounds retested in dose-response had high values. In kind it is functional. Particulars: 9.37 µM.

For test [8], the species on record is Homo sapiens. Put plainly: To identify inhibition of the IFN signalling (Jak-Stat) pathway via expression of an eGFP reporter gene under the control of an IFN-stimulated response element (ISRE) containing MxA promoter. In kind it is functional. Particulars: 30 µM.
In test [9] the target is T4, Tyrosyl-tRNA synthetase, putative (Trypanosoma cruzi (strain CL Brener)) (UniProt Q4DSP6).
T4 sequence (whole entry): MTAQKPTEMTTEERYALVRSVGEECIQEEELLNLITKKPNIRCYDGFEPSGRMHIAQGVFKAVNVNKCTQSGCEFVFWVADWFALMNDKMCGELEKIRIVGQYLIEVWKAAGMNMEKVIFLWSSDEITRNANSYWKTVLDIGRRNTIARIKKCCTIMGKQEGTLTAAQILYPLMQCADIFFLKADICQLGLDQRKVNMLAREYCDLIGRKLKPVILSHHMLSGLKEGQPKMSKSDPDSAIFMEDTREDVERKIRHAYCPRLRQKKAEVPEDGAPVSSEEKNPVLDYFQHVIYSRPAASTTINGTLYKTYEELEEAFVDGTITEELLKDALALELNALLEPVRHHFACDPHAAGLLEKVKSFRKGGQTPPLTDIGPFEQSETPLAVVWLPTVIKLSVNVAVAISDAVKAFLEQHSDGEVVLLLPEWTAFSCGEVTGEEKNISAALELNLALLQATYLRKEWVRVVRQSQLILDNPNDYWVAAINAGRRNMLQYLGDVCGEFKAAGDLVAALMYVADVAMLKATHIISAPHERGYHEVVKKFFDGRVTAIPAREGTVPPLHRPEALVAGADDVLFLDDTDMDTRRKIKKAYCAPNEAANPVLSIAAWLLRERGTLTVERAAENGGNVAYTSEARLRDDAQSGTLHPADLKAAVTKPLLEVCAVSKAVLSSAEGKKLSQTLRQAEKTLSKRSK
Kind of test: Trypanosoma cruzi tyrosyl tRNA synthetase (TcYRS) _High Tyrosine SOP. Note: in the data most compounds retested in dose-response had high values. It counts as functional. Particulars: 30 µM.

In test [10] the target is T4, Tyrosyl-tRNA synthetase, putative (Trypanosoma cruzi (strain CL Brener)). Put plainly: Trypanosoma cruzi tyrosyl tRNA synthetase (TcYRS) SOP. It counts as functional. Particulars: 30 µM.
Test [11] concerns the target Chromo domain-containing protein 1 (Saccharomyces cerevisiae (strain ATCC 204508 / S288c) (Baker's yeast)) (UniProt P32657). Put plainly: ScCHD-1 Enzyme Inhibition Assay. Note: in the data most compounds retested in dose-response had high values. It counts as functional. Particulars: 30 µM.

For some of these results: Potency and affinity values are given separately.

Sequence of Sialic acid-binding Ig-like lectin 9 (Homo sapiens) (Q9Y336 whole entry): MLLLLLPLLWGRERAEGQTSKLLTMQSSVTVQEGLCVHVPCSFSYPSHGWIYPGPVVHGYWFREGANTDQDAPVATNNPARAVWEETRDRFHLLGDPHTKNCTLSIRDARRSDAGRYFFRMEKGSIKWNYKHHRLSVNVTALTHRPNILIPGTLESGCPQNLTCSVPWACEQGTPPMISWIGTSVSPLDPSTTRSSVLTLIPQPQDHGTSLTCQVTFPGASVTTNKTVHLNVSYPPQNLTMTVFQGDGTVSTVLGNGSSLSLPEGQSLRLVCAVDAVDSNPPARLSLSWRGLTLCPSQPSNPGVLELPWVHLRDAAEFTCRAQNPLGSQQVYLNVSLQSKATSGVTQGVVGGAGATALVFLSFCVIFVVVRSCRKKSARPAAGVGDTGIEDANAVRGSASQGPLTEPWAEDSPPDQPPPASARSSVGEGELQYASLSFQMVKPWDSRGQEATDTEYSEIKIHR
Sequence of Chromo domain-containing protein 1 (Saccharomyces cerevisiae (strain ATCC 204508 / S288c) (Baker's yeast)) (P32657 whole entry, the tested form may be a part): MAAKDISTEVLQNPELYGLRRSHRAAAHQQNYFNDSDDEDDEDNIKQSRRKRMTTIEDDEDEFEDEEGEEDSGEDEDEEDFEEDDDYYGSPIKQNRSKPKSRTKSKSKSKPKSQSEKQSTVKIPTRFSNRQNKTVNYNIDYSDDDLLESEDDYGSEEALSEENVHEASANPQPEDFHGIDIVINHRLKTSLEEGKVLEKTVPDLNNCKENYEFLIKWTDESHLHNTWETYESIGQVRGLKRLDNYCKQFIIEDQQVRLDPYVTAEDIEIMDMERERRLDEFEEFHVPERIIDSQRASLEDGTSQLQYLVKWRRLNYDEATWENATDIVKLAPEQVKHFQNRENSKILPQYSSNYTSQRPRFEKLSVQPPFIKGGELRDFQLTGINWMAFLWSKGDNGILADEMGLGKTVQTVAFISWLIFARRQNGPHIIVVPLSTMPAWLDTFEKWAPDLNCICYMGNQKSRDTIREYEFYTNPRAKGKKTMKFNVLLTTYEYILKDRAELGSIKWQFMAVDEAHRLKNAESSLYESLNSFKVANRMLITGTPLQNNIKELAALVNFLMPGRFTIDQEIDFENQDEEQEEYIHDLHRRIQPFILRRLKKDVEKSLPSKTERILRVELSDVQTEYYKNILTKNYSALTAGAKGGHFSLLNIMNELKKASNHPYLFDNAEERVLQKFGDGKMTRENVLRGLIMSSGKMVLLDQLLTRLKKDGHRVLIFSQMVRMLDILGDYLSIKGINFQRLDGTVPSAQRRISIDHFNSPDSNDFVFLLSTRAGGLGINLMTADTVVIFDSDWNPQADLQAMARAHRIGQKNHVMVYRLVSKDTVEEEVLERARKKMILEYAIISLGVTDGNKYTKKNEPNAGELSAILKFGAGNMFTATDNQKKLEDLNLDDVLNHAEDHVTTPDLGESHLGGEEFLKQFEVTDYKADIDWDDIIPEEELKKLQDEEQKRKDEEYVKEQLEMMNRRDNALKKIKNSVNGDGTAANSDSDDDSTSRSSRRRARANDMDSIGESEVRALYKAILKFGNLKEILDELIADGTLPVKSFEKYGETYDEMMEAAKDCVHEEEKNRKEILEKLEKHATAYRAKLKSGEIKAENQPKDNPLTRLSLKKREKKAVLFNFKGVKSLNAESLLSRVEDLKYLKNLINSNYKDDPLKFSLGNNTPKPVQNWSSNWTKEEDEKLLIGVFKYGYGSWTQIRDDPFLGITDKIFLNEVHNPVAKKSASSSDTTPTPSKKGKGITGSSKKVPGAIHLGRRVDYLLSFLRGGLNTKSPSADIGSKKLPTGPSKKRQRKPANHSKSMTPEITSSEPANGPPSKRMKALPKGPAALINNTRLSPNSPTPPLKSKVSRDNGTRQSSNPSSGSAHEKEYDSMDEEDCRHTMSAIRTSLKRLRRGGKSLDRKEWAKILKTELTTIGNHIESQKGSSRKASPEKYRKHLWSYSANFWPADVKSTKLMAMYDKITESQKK
Sequence of Protein translocase subunit SecA (Escherichia coli (strain K12)) (P10408 whole entry): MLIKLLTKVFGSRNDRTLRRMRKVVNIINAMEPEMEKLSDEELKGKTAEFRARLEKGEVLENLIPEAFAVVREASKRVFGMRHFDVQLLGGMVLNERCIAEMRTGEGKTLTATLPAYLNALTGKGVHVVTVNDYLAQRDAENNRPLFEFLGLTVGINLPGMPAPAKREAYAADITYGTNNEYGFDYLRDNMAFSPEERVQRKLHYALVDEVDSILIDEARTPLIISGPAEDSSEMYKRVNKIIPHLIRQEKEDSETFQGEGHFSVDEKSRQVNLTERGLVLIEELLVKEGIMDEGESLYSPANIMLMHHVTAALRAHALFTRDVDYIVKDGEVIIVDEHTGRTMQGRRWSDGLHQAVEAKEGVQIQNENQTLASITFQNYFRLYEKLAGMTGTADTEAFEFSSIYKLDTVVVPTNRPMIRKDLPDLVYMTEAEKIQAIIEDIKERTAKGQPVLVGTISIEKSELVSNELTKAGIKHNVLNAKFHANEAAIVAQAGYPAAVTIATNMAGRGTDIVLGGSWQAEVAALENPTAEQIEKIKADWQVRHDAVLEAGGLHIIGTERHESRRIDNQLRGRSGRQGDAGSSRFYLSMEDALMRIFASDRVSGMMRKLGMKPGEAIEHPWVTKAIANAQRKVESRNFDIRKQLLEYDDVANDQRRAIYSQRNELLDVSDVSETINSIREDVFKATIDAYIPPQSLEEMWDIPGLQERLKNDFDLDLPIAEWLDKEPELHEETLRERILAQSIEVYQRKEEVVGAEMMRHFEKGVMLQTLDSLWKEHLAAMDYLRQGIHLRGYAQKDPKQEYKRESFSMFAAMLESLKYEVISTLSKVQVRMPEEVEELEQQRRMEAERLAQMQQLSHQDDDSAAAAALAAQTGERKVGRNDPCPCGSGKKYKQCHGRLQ

Regarding `CS(=O)(=O)c1ccc(CNC2CCCN(c3cccnn3)C2)cc1` (stereo unspecified), the Percent Effect in test [1] is -2.48%; in test [2], 18.2%; in [3], 4.4%; in test [4], -0.526%; in [5], 0.686%; in test [6] it was 6.53%. Further, the Percent Effect was 12.5% in [7]; 9.14% in test [8]; 8.57% in [9]; 21.2% in test [10]; -19% in [11].
As for `CN(C)CCOCC1CN(C(=O)[C@H]2CCCO2)Cc2ccnn2C1` (stereo partly specified), the Percent Effect in test [1] was -0.666%; in [2], 0%; in [3], -0.823%; in test [4] it was 5.06%; in [5], -1.35%; in test [6] it was -46.1%. Further, the Percent Effect in test [7] was 2.91%; in [8] it was -2.46%; in test [9] it was 1.04%; in test [10], -55%; in test [11], 3.03%.
With `Cc1cc(NC(=O)CN2CCCC2c2noc(C3CC3)n2)no1` (stereo unspecified), the Percent Effect in test [1] is -4.72%; in test [2], 13.7%; in test [3], 11.2%; in [4], 9.93%; in test [5] it was 5.68%; in test [6], -0.909%. Moreover, the Percent Effect was determined as 16.9% in test [7]; 5.99% in test [8]; 3.23% in test [9]; 15% in test [10]; 22.7% in [11].
Take `O=C(NCc1ccccn1)Nc1cc(C(F)(F)F)c[nH]c1=O`: the Percent Effect was -6.27% in test [1]; 5.41% in [2]; -7.01% in test [3]; 23.6% in test [4]; 4.74% in [5]; 4.25% in [6]. Also, the Percent Effect in [7] was 4.67%; in [8], 2.58%; in test [9], 3.96%; in test [10], 18.3%; in test [11], -8.44%.
Take `CC(O)CN1CCN(C(=O)c2cc3ccccc3c(=O)[nH]2)CC1` (stereo unspecified): the Percent Effect is -0.781% in test [1]; -5.26% in test [2]; 5.31% in test [3]; -2.11% in test [4]; -3.41% in [5]; -10.7% in test [6]. Moreover, the Percent Effect in test [7] was 13.1%; in test [8], -6.84%; in [9], 0%; in test [10] it was 2.6%; in test [11], 12.2%.
Take `CCC(C)(C)NC(=O)CN(C)C(c1cccc(F)c1)c1ccccn1` (stereo unspecified): the Percent Effect in test [1] is 0.66%; in [2], 2.6%; in [3] it was 9.59%; in [4], 15.1%; in test [5] it was -3.56%; in test [6] it was 3.56%. In addition, the Percent Effect in test [7] was 0.845%; in [8], 36.6%; in test [9], 5.83%; in [10], 7.32%; in test [11] it was -2.33%.
Consider `COc1cc2nc3n(c(=O)c2cc1OC)CCN(C)CC3`, for which the Percent Effect in [1] was -7.78%; in test [2], 1.35%; in [3], 11.9%; in [4], 1.61%; in test [5] it was -3.56%; in test [6], -3.48%. Also, the Percent Effect in [7] was 0.312%; in [8], 0.926%; in test [9], 2.15%; in test [10], 3.9%; in test [11] it was -5.62%.
Take `CC(C(N)=O)N(C)CCCc1cc(-c2ccccc2)no1` (stereo unspecified): the Percent Effect in test [1] is -2.48%; in test [2] it was 13.5%; in test [3] it was 3.69%; in test [4], 0.652%; in [5] it was -9.75%; in test [6] it was -0.185%. The Percent Effect is 7.54% in test [7]; 10.5% in [8]; 5.94% in test [9]; 13.4% in test [10]; -3.63% in test [11].
As to `CN(C)CCN1CCO[C@H]2CN(Cc3cnn(C)c3)C[C@H]21`, the Percent Effect in [1] was -3.56%; in test [2] it was 0%; in test [3] it was -1.78%; in test [4], 7.45%; in [5], -4.2%; in test [6], 2.73%. The Percent Effect was 2.83% in test [7]; -0.175% in [8]; 5.38% in [9]; 11.1% in [10]; -3.54% in test [11].
As for `Cc1nnc2n1CCN(C(=O)COCCOc1ccccc1)C2`, the Percent Effect is -3.64% in test [1]; -21.5% in test [2]; 10% in test [3]; 1.03% in test [4]; -1.33% in test [5]; 4.95% in test [6]. Also, the Percent Effect was 7.89% in [7]; 3.44% in [8]; 5.21% in [9]; 12.7% in [10]; -1.76% in test [11].
For `CN(CCc1ccccc1)c1cnn(CC(=O)N2CCSCC2)c(=O)c1`, the Percent Effect was -1.2% in [1]; 0% in test [2]; 19.7% in test [3]; 12.4% in test [4]; -4.5% in test [5]; 2.73% in test [6]. Besides, the Percent Effect was -1.6% in test [7]; 4.15% in [8]; 1.07% in test [9]; 2.5% in [10]; 0.365% in test [11].
